Among the data in PubChem BioAssay (EPA / NIEHS) are outcome and AC50 values, retold here.

Records with an inconclusive call do not appear. Activity calls are given as the source filed them. The calls were made as follows, unless noted: active = hit-call score of the fitted dose curve at least 0.9, where 1 is the maximum; inactive = score below 0.9.

The target of test [1] is Paired box protein Pax-6 (Homo sapiens) (UniProt P26367). Description: ATG_Pax6_CIS: Attagene CIS-FACTORIAL HepG2 Assay for human Paired Box 6 (PAX6) (AID 2282956). The following applies: HepG2 CIS-FACTORIAL PAX6 reporter transcription, RNA readout; actives raise or lower the signal. An outline of the steps: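 HepG2 cells transiently transfected with cis-promoter-driven multiplexed reporter units sensing endogenous transcription factor activity; 24 h chemical exposure. Reporter mRNA quantified by RT-PCR, 6-FAM labelling, HpaI digestion and capillary electrophoresis; bidirectional fit versus DMSO baseline.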

Test [2] in a line: ATG_PXRE_CIS: Attagene CIS-FACTORIAL HepG2 Assay for human Pregnane X Receptor Element (PXRE) (AID 2282957). Conditions: HepG2 Attagene CIS-FACTORIAL PXRE reporter, mRNA; actives raise or lower the signal. A digest of the protocol: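 Transfect HepG2 with MRTUs (cis promoter elements); dose chemical, incubate 24 h; isolate RNA, RT with oligo(dT), PCR, 6-FAM label, HpaI cut, CE. Gain/loss fit vs DMSO.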

Test [3] in a line: ATG_PPRE_CIS: Attagene CIS-FACTORIAL HepG2 Assay for human Peroxisome Proliferator-activated Response Element (PPRE) (AID 2282958). The following applies: HepG2 PPRE cis-element reporter, Attagene transcription factor profiling; actives raise or lower the signal. A digest of the protocol: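 In this cell-based multiplex, a PPRE cis element drives a reporter sequence in transiently transfected HepG2 cells. Following 24 h treatment, labeled cDNA amplicons are sized and quantified by capillary electrophoresis, with DMSO defining baseline.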

Test [4] has as its target Transcription factor Sp1 (Homo sapiens) (UniProt P08047). Put plainly: ATG_Sp1_CIS: Attagene CIS-FACTORIAL HepG2 Assay for human Specificity Protein 1 (Sp1) (AID 2282961). Conditions: HepG2 Sp1 cis-reporter transcription, actives raise or lower the signal. A digest of the protocol:
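Cells: HepG2, transiently transfected with cis-regulated multiplexed reporters. Exposure: 24 h. Detection: reporter transcripts amplified, fluorescently labeled, restriction-digested and sized by capillary electrophoresis. Analysis: bidirectional fit relative to DMSO.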

The nature of test [5]: ATG_SREBP_CIS: Attagene CIS-FACTORIAL HepG2 Assay for human Sterol Regulatory Element Binding (SREBP) (AID 2282962). The following applies: HepG2 Attagene cis-factorial SREBP reporter, mRNA; actives raise or lower the signal. A digest of the protocol: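 HepG2 cells transiently transfected with multiplexed cis-promoter reporter units sensing endogenous transcription factors; reporter mRNA measured 24 h after dosing by RT-PCR, 6-FAM labeling, HpaI digestion and capillary electrophoresis. Bidirectional fit versus DMSO.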

Test [6] addresses Signal transducer and activator of transcription 3 (Homo sapiens) (UniProt P40763). Put plainly: ATG_STAT3_CIS: Attagene CIS-FACTORIAL HepG2 Assay for human Signal Transducer and Activator of Transcription 3 (STAT3) (AID 2282963). The following applies: HepG2, Attagene cis-factorial STAT3 reporter transcription; actives raise or lower the signal. A digest of the protocol: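 After a 24 h compound incubation, total RNA from MRTU-transfected HepG2 cells was converted to cDNA and reporter sequences PCR-amplified, labelled and profiled by capillary electrophoresis. Gain and loss of signal were referenced to DMSO.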

Test [7] in a line: ATG_TA_CIS: Attagene CIS-FACTORIAL HepG2 Assay for human TA Basal Promoter (AID 2282964). The following applies: HepG2 Attagene CIS-factorial TA basal promoter reporter; actives raise or lower the signal. An outline of the steps:
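Steps: transfect HepG2 with MRTUs; dose 24 h; isolate RNA, DNase-treat, reverse-transcribe; PCR and FAM-label reporter cDNA; digest with HpaI 2h at 37 C; run capillary electrophoresis. Activity fitted both directions against DMSO.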

Test [8] is described as follows: ATG_TCF_b_cat_CIS: Attagene CIS-FACTORIAL HepG2 Assay for human T-Cell-Factor with beta-catenin (TCF/b-cat) (AID 2282965). The following applies: HepG2 TCF/beta-catenin cis-reporter transcription, actives raise or lower the signal. A digest of the protocol: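 Measured: reporter mRNA in HepG2 transiently transfected with cis-promoter reporter units, 24 h after chemical addition. Fitting was bidirectional, DMSO as negative control.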

The nature of test [9]: ATG_TAL_CIS: Attagene CIS-FACTORIAL HepG2 Assay for human TAL Basal Promoter (AID 2282966).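 Also: background control endpoint measuring basal TAL promoter reporter mRNA not a specific factor.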 Conditions: HepG2 Attagene cis-factorial TAL promoter reporter; actives raise or lower the signal. An outline of the steps: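 Fluorescence of labelled reporter cDNA fragments, resolved by capillary electrophoresis, gave the readout. Human HepG2 liver cells carried transiently transfected cis-element reporter units and were treated for 24 hours; activity was fitted bidirectionally against DMSO.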

Test [10] is described as follows: ATG_TGFb_CIS: Attagene CIS-FACTORIAL HepG2 Assay for human Transforming Growth Factor (TGF) (AID 2282967). Conditions: HepG2 Attagene CIS TGFb reporter, mRNA transcription; actives raise or lower the signal. A digest of the protocol:
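Cells were dosed for 24 hours, after which total RNA was reverse-transcribed and reporter sequences amplified, labeled and sized by capillary electrophoresis. Activity was fitted in both directions against DMSO.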

Test [11] can be described thus: ATG_VDRE_CIS: Attagene CIS-FACTORIAL HepG2 Assay for human Vitamin D Receptor Element (VDRE) (AID 2282968). The following applies: HepG2 VDRE cis-reporter transcription, actives raise or lower the signal. An outline of the steps: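 In transiently transfected HepG2 liver cells, gain or loss of reporter mRNA after 24 h exposure is scored relative to DMSO, using fluorescence detection by capillary electrophoresis of RT-PCR products.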

Test [12] concerns the target Nuclear receptor subfamily 1 group I member 3 (Homo sapiens) (UniProt Q14994). Description: ATG_CAR_TRANS: Attagene TRANS-FACTORIAL HepG2 Assay for human Constitutive Androstane Receptor (CAR) (AID 2282969; active = hit-call score of the fitted dose curve at least 0.9, where 1 is the maximum;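 also: activators raise reporter mRNA above DMSO so AC50 marks induction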). The following applies: HepG2 Attagene TRANS-FACTORIAL CAR reporter. A digest of the protocol: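 Readout is reporter mRNA induction, quantified by fluorescent primer extension and capillary electrophoresis after RT-PCR. Cells were HepG2 transiently carrying chimeric NR-Gal4 constructs with GAL4-UAS reporters, treated for 24 h; activity scored upward from DMSO.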

The nature of test [13]: ATG_M_19_TRANS: Attagene TRANS-FACTORIAL HepG2 Assay for M19 Transcription Factor (Internal Marker) (AID 2282974; active = hit-call score of the fitted dose curve at least 0.9, where 1 is the maximum). The following applies: HepG2 Attagene TRANS-FACTORIAL M19 internal marker reporter. An outline of the steps: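 Reporter mRNA induction was measured in transfected HepG2 cells 24 h after dosing. Endpoint fitted upward relative to DMSO and serves as a background control within the multiplexed TRANS panel.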

Test [14] can be described thus: ATG_RORE_CIS: Attagene CIS-FACTORIAL HepG2 Assay for human RAR-related Orphan Receptor Element (RORE) (AID 2282959). Conditions: HepG2 Attagene cis-factorial RORE reporter, mRNA; actives raise or lower the signal. An outline of the steps:
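Endogenous factor activity at a cis response element is read as reporter transcript levels in HepG2 cells, 24 h post-dose. Transcripts are quantified by RT-PCR with capillary electrophoresis, and data fitted in both directions against DMSO.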

Test [15] deals with X-box-binding protein 1 (Homo sapiens) (UniProt P17861). Description: ATG_Xbp1_CIS: Attagene CIS-FACTORIAL HepG2 Assay for human X-box Binding Protein 1 (XBP1) (AID 2282972). Conditions: HepG2 XBP1 cis-element reporter, Attagene multiplex; actives raise or lower the signal. A digest of the protocol: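 HepG2 cells transiently transfected with multiple cis-element reporter units report endogenous TF activity; 24 h exposure, then reporter mRNA measured by RT-PCR, 6-FAM labelling, HpaI digestion and capillary electrophoresis. Bidirectional fitting versus DMSO.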

Test [16] concerns the target Glucocorticoid receptor (Homo sapiens) (UniProt P04150). Put plainly: ATG_GR_TRANS: Attagene TRANS-FACTORIAL HepG2 Assay for human Glucocorticoid Receptor (GR) (AID 2282978; active = hit-call score of the fitted dose curve at least 0.9, where 1 is the maximum;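 also: activators score as hits since higher reporter transcript over DMSO is fitted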). The following applies: HepG2 Attagene TRANS GR reporter, mRNA transcription. A digest of the protocol:
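Reporter transcript levels, detected by fluorescence after RT-PCR and capillary electrophoresis, served as the endpoint. HepG2 cells bearing transfected GAL4-UAS reporters responsive to NR-GAL4 chimeras were incubated with compound 24 h; DMSO defined baseline.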

A short description of test [17]: ATG_GAL4_TRANS: Attagene TRANS-FACTORIAL HepG2 Assay for GAL4 (Internal Marker) (AID 2282976; active = hit-call score of the fitted dose curve at least 0.9, where 1 is the maximum). Conditions: HepG2 Attagene TRANS GAL4 internal marker reporter. An outline of the steps:
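First, HepG2 cells were transfected with reporter units under GAL4-UAS control. Next, they were treated with chemical for 24 h. Finally, RNA was reverse-transcribed, PCR-amplified, FAM-labelled and resolved by capillary electrophoresis, with induction scored against DMSO.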

In general, AC50 refers to the midpoint of the concentration-response curve, whichever way the signal moves.

Chain of Signal transducer and activator of transcription 3 (Homo sapiens) (P40763 whole entry, looked up): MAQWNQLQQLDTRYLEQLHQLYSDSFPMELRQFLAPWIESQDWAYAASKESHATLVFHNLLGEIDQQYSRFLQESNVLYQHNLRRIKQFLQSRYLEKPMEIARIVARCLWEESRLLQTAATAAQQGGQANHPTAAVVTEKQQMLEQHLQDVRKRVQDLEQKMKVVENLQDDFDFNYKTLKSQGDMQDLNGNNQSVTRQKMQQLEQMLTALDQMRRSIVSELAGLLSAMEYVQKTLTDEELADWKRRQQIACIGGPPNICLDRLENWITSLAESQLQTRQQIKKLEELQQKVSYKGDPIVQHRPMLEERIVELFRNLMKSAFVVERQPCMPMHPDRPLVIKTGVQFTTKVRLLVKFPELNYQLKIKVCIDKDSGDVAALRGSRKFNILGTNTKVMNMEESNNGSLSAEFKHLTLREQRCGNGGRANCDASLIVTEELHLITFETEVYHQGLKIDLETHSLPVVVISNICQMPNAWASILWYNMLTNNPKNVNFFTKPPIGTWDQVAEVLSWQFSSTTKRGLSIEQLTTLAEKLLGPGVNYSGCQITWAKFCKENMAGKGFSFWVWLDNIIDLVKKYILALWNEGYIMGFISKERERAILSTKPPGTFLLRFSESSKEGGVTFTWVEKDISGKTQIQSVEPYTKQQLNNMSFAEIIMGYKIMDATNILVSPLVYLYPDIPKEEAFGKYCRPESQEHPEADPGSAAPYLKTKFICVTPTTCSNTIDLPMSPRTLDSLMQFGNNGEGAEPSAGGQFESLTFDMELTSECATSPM
Chain of Paired box protein Pax-6 (Homo sapiens) (P26367 whole entry, looked up): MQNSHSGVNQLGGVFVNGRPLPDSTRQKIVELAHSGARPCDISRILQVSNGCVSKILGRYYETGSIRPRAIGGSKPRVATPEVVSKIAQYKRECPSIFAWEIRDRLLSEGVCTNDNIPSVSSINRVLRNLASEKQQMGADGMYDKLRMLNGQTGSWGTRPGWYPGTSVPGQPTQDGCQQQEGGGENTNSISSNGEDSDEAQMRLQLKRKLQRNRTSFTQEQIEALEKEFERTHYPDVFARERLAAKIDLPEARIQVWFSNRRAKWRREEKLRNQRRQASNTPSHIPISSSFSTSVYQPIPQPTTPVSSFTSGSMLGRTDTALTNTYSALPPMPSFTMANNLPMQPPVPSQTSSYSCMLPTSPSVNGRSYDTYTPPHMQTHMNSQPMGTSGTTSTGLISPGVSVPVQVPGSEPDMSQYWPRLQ
Chain of Transcription factor Sp1 (Homo sapiens) (P08047 whole entry, looked up): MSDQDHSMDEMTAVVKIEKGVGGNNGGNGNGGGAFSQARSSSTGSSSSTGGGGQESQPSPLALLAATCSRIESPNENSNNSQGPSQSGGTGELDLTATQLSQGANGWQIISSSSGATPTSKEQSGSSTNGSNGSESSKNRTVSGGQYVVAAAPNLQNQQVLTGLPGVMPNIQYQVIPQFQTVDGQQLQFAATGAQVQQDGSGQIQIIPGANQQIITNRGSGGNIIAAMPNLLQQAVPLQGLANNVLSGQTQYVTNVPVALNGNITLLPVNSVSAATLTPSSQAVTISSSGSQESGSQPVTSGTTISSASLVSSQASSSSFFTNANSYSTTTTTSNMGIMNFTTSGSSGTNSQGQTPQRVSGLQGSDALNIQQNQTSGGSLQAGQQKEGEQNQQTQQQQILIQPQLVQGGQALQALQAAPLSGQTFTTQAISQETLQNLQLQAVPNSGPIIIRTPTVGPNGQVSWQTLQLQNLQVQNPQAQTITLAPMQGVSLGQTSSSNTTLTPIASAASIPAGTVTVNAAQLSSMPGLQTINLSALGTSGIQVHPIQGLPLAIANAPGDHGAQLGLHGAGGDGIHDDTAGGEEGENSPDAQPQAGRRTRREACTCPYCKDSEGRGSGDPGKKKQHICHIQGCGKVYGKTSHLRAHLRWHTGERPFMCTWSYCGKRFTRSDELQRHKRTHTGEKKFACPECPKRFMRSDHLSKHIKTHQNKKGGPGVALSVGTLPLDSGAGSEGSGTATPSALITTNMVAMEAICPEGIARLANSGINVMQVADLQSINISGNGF
Chain of Glucocorticoid receptor (Homo sapiens) (P04150 whole entry, looked up, the tested form may be a part): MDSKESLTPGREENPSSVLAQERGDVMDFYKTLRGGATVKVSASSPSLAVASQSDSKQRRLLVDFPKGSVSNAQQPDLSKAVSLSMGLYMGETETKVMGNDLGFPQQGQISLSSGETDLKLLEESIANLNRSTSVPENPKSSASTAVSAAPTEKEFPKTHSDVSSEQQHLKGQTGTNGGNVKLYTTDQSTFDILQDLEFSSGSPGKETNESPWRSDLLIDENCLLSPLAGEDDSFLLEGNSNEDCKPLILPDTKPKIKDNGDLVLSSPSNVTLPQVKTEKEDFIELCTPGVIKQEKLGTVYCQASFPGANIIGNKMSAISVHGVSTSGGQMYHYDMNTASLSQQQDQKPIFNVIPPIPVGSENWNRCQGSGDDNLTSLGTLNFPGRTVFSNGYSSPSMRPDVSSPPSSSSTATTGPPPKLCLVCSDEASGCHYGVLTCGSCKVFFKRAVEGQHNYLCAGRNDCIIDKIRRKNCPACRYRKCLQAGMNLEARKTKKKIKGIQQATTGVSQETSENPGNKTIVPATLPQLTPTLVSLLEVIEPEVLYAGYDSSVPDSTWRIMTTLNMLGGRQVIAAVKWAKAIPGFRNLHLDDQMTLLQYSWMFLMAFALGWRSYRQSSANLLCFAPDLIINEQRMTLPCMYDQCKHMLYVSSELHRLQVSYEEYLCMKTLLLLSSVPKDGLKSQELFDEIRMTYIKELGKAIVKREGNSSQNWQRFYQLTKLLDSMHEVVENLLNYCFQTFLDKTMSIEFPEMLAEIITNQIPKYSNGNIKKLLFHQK
Chain of X-box-binding protein 1 (Homo sapiens) (P17861 whole entry, looked up): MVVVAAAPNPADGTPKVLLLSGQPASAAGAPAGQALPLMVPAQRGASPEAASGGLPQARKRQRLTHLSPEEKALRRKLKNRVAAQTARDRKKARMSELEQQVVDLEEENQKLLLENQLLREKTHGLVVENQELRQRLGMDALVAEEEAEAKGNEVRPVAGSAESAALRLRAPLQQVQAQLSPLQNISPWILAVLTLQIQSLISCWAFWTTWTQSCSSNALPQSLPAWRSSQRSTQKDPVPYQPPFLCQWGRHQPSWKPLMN
Chain of Nuclear receptor subfamily 1 group I member 3 (Homo sapiens) (Q14994 whole entry, looked up, the tested form may be a part): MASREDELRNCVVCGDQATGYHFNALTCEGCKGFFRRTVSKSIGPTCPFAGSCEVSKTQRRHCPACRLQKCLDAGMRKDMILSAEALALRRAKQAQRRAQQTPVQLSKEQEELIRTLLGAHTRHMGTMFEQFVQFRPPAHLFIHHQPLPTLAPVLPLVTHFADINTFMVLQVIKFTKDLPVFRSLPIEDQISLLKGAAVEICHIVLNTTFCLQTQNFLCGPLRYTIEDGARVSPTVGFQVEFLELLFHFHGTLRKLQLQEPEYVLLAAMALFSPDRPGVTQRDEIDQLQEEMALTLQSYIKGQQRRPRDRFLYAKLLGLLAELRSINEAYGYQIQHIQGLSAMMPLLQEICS

`Cc1ccc(S(=O)(=O)O)cc1C`: the result in test [1], in test [2], in test [3], in test [4], in test [5] and in [6] was inactive. Also, the result in test [7], in test [8], in test [9], in test [10], in [11] and in [12] was inactive. The molecule was called inactive in test [13].

With `CCCCC(CC)COC(=O)CCCCCCCCC(=O)OCC(CC)CCCC` (stereo not drawn), the molecule was called inactive in test [1], in [2], in test [3], in test [14], in [4] and in [5]. The call in test [6], in test [7], in [8], in test [9], in [10] and in [11] was inactive. Besides, the molecule was called inactive in test [15], in [13] and in test [16].

Take `Cc1ccc(N)cc1O`: the molecule was called inactive in [1], in test [2], in test [3], in [14], in test [4] and in test [5]. For the same molecule, the call in test [6], in test [7], in test [8], in test [9], in test [10] and in [11] was inactive. For the same molecule, the molecule was called inactive in [12] and in [16].

Regarding `CCCCCCCCO`, the molecule was classed as inactive in test [1], in test [2], in [3], in test [14], in test [4] and in test [5]. Moreover, the call in [6], in test [7], in test [9], in [10], in test [11] and in test [15] was inactive. The result in test [13], in [17] and in [16] was inactive. In addition, the AC50 in test [8] was 20.5 µM (active).
